HT1080 IDH1KD tx = toxicity to HT-1080 IDH1 knockdown cells (counter line). HT-1080 IDH1 knockdown viability, ATP luminescence, 48 h. Potency, µM (series often up to 46.1 µM), for the others: top-dose activity, negative = toxicity, usual class: cytotoxic. hit rate 2% among 360,000. AID 686971;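 note: 0% = DMSO wells and -100% = cell-free medium wells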
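HT-1080-IDH1KD cells (IDH1 knocked down), 750/well in RPMI with 5% FBS, treated with compound 48 h at 37 degrees C. Viability by CellTiter-Glo luminescence, normalised to DMSO and no-cell wells; concentration-response curves classed.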
KB-V1 MDR tox = KB-V1 MDR subline cytotoxicity | Potency, µM (series often up to 46.1 µM), hits mostly cytotoxic | KB-V1 MDR cells viability, CellTiter-Glo, 72 h | AID 1347076 | hit rate 3.4% among 400,000; note: % is set by controls: 0 for no effect and ±100 for the full control effect; nearly all actives have a fitted effect of over 60% in size
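Drug-selected KB-V1 cells, grown in DMEM lacking phenol red with 10% FBS, receive compound titrations; after three days at 37 degrees C, surviving cell ATP is quantified by CellTiter-Glo luminescence and responses normalized and curve-fitted.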
KB-3-1 cytotox = KB-3-1 parental cell cytotoxicity; hit rate 1.4% among 400,000; AID 1347075; KB-3-1 viability, CellTiter-Glo ATP luminescence, 72 h; Potency, µM (series often up to 46.1 µM), usual class: cytotoxic; note: % is set by controls: 0 for no effect and ±100 for the full control effect; nearly all actives have a fitted effect of over 60% in size
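72 h, 37 °C compound treatment of KB-3-1 parental cells; CellTiter-Glo added, 10 min, luminescence read. Data corrected against DMSO-only plates and normalized before curve fitting.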
MCF10A rerep = DNA re-replication induction in MCF 10a cells; MCF 10A DNA re-replication, Hoechst nuclear intensity, 48 h; AID 624296; hit rate 2.9% among 350,000; Potency, µM (titrated, usually from 46.1 µM), inactives show top-dose activity, positive = re-replication, usual class: activators; note: % of control where 0% means no effect; nearly all actives have a fitted effect of over 50% in size
SW480 rereplic = induces DNA re-replication in SW480 colon adenocarcinoma cells; Potency, µM (doses to about 46.1 µM), for inactives: top-dose re-replication activation, most hits filed as activators; hit rate 1.8% among 340,000; SW480 DNA re-replication, Hoechst DNA content imaging, 48 h; AID 624297; note: % of control where 0% means no effect; nearly all actives have a fitted effect of over 55% in size
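Treated cells incubate 48 hr (37 C, 5% CO2), are stained 40 min with Hoechst, and nuclear fluorescence is enumerated; a rise in nuclei with high DNA signal marks re-replication.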
HT1080NT lethal = kills 2HG-producing HT-1080-NT fibrosarcoma cells; HT-1080-NT fibrosarcoma viability, CellTiter-Glo ATP luminescence, 48 h; hit rate 1.6% among 360,000; Potency, µM (titrated, usually from 46.1 µM), for the others: at the highest dose activity, negative = less viability, hits mostly cytotoxic; AID 686970;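 note: NT is the 2HG producing partner of a matched IDH1 knockdown line; 0% = DMSO-treated cells and -100% = media-only wells without cells; nearly all actives have a fitted effect of over 55% in size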
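Toxicity toward the 2HG-producing NT line was scored as %Activity, normalised to DMSO and no-cell wells, from CellTiter-Glo luminescence after 48 hours' treatment.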
Numbers without * were called inactive. Rows were chosen to be rich in hits. Some 8% of all compounds tested hit in one or more screens of this group. Calls come from the whole dose curve; as a rule, active = well fitted curve in the direction sought with a large enough effect; inconclusive = small, poorly fitted or top-dose-only effect, or another doubt; inactive = no such curve, though single readings can be large; an effect the other way counts as inactive or inconclusive. Potency is the fitted concentration of half-maximal effect.

Screening Cc1ccccc1NC(C)C(=O)N/N=C/c1ccccc1OCc1cccc(Br)c1 (stereo not drawn) returned HT1080 IDH1KD tx -25%, KB-V1 MDR tox inconclusive, KB-3-1 cytotox inconclusive, MCF10A rerep inconclusive, SW480 rereplic inconclusive and HT1080NT lethal -15%.
For CCC(C)NC(=O)Cn1c(=O)n(-c2cc(OC)cc(OC)c2)c(=O)c2ccccc21 (stereo not drawn) the results were KB-V1 MDR tox inconclusive and KB-3-1 cytotox inactive.
FC(F)(F)c1cccc(NC(=S)Nc2cccc(NC(=S)Nc3cccc(C(F)(F)F)c3)n2)c1 was read as HT1080 IDH1KD tx 23µM*, KB-V1 MDR tox inconclusive, KB-3-1 cytotox inconclusive, MCF10A rerep inconclusive, SW480 rereplic inconclusive and HT1080NT lethal inconclusive.
Screening Cc1cnc(C(=O)Nc2ccc(N3CCCCC3)cc2)cn1 returned HT1080 IDH1KD tx 10%, KB-V1 MDR tox inactive, KB-3-1 cytotox inactive, MCF10A rerep 2%, SW480 rereplic -5% and HT1080NT lethal 22%.
For C=CCN(C(=O)c1cccc(S(=O)(=O)N2CCN(C)CC2)c1)c1nc(-c2ccccc2)cs1 the results were HT1080 IDH1KD tx inconclusive, KB-V1 MDR tox inactive, KB-3-1 cytotox inconclusive, MCF10A rerep inconclusive, SW480 rereplic 5% and HT1080NT lethal 23µM*.
Cc1ccc(Cn2c(=S)[nH]c3ccc(N4CCOCC4)cc3c2=O)o1 was read as HT1080 IDH1KD tx 1%, KB-V1 MDR tox inconclusive, KB-3-1 cytotox inconclusive, MCF10A rerep inconclusive, SW480 rereplic 23µM* and HT1080NT lethal 1%.
COc1ccc2c(c1)c(/C=N/Nc1nc3ccccc3[nH]1)c(C)n2C was read as HT1080 IDH1KD tx inconclusive, KB-V1 MDR tox inactive, KB-3-1 cytotox inactive, MCF10A rerep 21µM*, SW480 rereplic inconclusive and HT1080NT lethal inconclusive.
For Cc1nc(Sc2nnnn2C)c2c3c(sc2n1)CCC3 the results were HT1080 IDH1KD tx 5.2µM*, KB-V1 MDR tox 6.5µM*, KB-3-1 cytotox 3.3µM*, MCF10A rerep 1.5µM*, SW480 rereplic 5.8µM* and HT1080NT lethal 3.3µM*.
CCOC(=O)c1sc2nc(-c3ccccc3)ccc2c1N was read as HT1080 IDH1KD tx 18%, KB-V1 MDR tox inactive, KB-3-1 cytotox inactive, MCF10A rerep inconclusive, SW480 rereplic inconclusive and HT1080NT lethal 26%.
For [O-][N+](=Nc1ccccc1)c1ccccc1 the results were MCF10A rerep 2% and SW480 rereplic 1%.
`Nc1nonc1C(=O)NCCNCc1c(OCc2ccccc2F)ccc2ccccc12` gave HT1080 IDH1KD tx 10µM*, KB-V1 MDR tox inactive, KB-3-1 cytotox inconclusive, MCF10A rerep inconclusive, SW480 rereplic inconclusive and HT1080NT lethal inconclusive.
CCOC(=O)N1CCN(c2cc3[nH]c(=S)[nH]c3cc2F)CC1 was read as HT1080 IDH1KD tx 26%, KB-V1 MDR tox inactive, KB-3-1 cytotox inactive, MCF10A rerep -1%, SW480 rereplic 2% and HT1080NT lethal 9%.
Screening COc1ccccc1NS(=O)(=O)c1cccc(NC(=O)c2[nH]c(C)c(C(C)=O)c2C)c1 returned HT1080 IDH1KD tx -1%, KB-V1 MDR tox inconclusive, KB-3-1 cytotox inconclusive, MCF10A rerep inconclusive, SW480 rereplic 0% and HT1080NT lethal -18%.
`CC(C)NC(=S)N/N=C1\CCCCC1C1CCCCC1` (stereo not drawn) gave HT1080 IDH1KD tx -8%, KB-V1 MDR tox inconclusive, KB-3-1 cytotox inconclusive, MCF10A rerep 18µM*, SW480 rereplic inconclusive and HT1080NT lethal 4%.
CCC(C)N(C)Cc1cccc(C2(O)CCN(S(=O)(=O)c3ccc(F)c(C)c3)CC2)c1 (stereo not drawn) was read as HT1080 IDH1KD tx 0%, KB-V1 MDR tox inconclusive, KB-3-1 cytotox inactive, MCF10A rerep 15µM*, SW480 rereplic inconclusive and HT1080NT lethal -3%.
For Cc1ccc(C)c(N2CCN(C(=O)CCS(=O)(=O)c3cc4c(cc3Cl)NC(=O)CO4)CC2)c1 the results were KB-V1 MDR tox 16µM* and KB-3-1 cytotox inconclusive.
COCCN1CCN(c2cc(-c3ccccc3)nc3cc(-c4cccc(F)c4)nn23)CC1 was read as HT1080 IDH1KD tx inconclusive, KB-V1 MDR tox inactive, KB-3-1 cytotox inactive, MCF10A rerep 21µM*, SW480 rereplic inconclusive and HT1080NT lethal inconclusive.
`O=C(NC1CCCC1)C(c1ccc(F)cc1)N(C(=O)Cc1cccs1)c1ccc2c(c1)OCCO2` (stereo not drawn) gave HT1080 IDH1KD tx 3%, KB-V1 MDR tox inactive, KB-3-1 cytotox inactive, MCF10A rerep inconclusive, SW480 rereplic 21% and HT1080NT lethal 0%.
For COc1ccc(OC)c(Nc2cc3ccccc3c(=O)[nH]2)c1 the results were HT1080 IDH1KD tx 18µM*, KB-V1 MDR tox 23µM*, KB-3-1 cytotox 4.1µM*, MCF10A rerep 16µM*, SW480 rereplic 21µM* and HT1080NT lethal inconclusive.
For CCOC(=O)C1CCN(c2cc3c(cc2NC(=O)c2ccc(Cl)cc2)n(C)c(=O)n3C)CC1 the results were KB-V1 MDR tox inactive and KB-3-1 cytotox inactive.
`CCOc1cc(/C=C2\COc3ccccc3C2=O)cc(Br)c1OCC(=O)N(C)C` gave HT1080 IDH1KD tx 13µM*, KB-V1 MDR tox inconclusive, KB-3-1 cytotox inconclusive, MCF10A rerep inconclusive, SW480 rereplic inconclusive and HT1080NT lethal 18µM*.
`Cc1[nH]c2ccccc2c1C(=O)CN(C)c1ccccc1` gave KB-V1 MDR tox inactive and KB-3-1 cytotox inconclusive.
`COc1ccc(NC(=O)CN2CCN(S(=O)(=O)c3ccc(Br)cc3)CC2)cc1` gave KB-V1 MDR tox inactive and KB-3-1 cytotox inactive.
For COCCNc1oc(/C=C/c2ccccc2OC)nc1S(=O)(=O)c1ccccc1 the results were HT1080 IDH1KD tx -9%, KB-V1 MDR tox inactive, KB-3-1 cytotox inactive, MCF10A rerep 21µM*, SW480 rereplic inconclusive and HT1080NT lethal -10%.
`C=CC[C@@H](CC(=O)N[C@@H](CO)Cc1ccccc1)C(=O)N[C@H](COC(=O)[C@@H](CC=C)CC(=O)OC(C)(C)C)Cc1c[nH]c2ccccc12` gave HT1080 IDH1KD tx inconclusive, KB-V1 MDR tox inactive, KB-3-1 cytotox inactive, MCF10A rerep 16µM*, SW480 rereplic inconclusive and HT1080NT lethal inconclusive.

Assay outcomes deposited in PubChem BioAssay by National Center for Advancing Translational Sciences (NCATS).
